From PubChem BioAssay
Rows were chosen to be rich in hits. Some 9.3% of all compounds tested hit in one or more screens of this group.
FLuc modulator: inhibits or activates purified firefly luciferase, miR-21 counter-screen. purified FLuc, Km substrates, luminescence inhibition. AID 588342. P08659. 6.9% of 360,000 active. Potency, µM (doses to about 57.5 µM), for inactives: top-dose activity change, negative = inhibition, most hits filed as inhibitors;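 further: plate controls were vehicle for no effect and reference inhibitor for full effect; nearly all actives have a fitted effect of over 55% in size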
Target sequence (P08659 whole entry, looked up): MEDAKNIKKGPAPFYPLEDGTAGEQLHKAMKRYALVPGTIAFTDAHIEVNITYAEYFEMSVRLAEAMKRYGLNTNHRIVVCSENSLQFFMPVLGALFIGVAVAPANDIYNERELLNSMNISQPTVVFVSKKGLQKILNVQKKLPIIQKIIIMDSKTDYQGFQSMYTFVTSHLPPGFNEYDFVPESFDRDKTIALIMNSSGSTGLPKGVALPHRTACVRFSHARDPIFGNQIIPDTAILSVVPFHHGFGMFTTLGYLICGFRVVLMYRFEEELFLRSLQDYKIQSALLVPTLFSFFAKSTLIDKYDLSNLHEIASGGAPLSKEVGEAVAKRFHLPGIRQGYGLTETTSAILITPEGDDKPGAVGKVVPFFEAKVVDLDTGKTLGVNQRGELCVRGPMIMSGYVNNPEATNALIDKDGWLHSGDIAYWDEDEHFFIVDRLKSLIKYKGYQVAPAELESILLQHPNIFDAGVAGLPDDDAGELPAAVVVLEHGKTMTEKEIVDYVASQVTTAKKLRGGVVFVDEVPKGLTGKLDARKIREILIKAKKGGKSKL
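Biochemical qHTS of compounds, final roughly 60 µM downward over six points, against 10 nM purified firefly luciferase using Km concentrations of substrates (10 uM D-luciferin, 10 uM ATP) in Tris acetate pH 7.5 buffer; luminescence output.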
ELG1 genotox: genotoxicity induction in ELG1-luciferase HEK293T cells | Potency, µM (top dose mostly 46 µM), for the others: top-dose activity change, positive = activation, usual class: activators | 1.3% of 330,000 active | HEK293T ELG1-luciferase reporter, luminescence, 16 h; further: % of control where 0% means no effect; nearly all actives have a fitted effect of over 60% in size
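ELG1-luciferase HEK293T cells, 2,000/well; compound pinned in; 16 hr, 37 °C, 5% CO2; ONE-Glo, 30 min RT; luminescence on CCD imager.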
Rab9 prom act: activates the Rab9 promoter; Potency, µM (series often up to 9.22 µM), inactives show at the highest dose activation, negative = inhibition, hits mostly activators; Huh7 Rab9 promoter-luciferase reporter, luminescence, 24 h; 2.8% of 320,000 active; further: % of control where 0% means no effect; nearly all actives have a fitted effect of over 60% in size
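Steps: seed 1500 Huh7 Rab9-luc cells per well, rest 2 h at 37 °C; add compound in DMSO; incubate 24 h; add luciferase reagent, 10 min ambient; read luminescence.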
NPC1 prom act: activators of NPC1 promoter; Huh7 NPC1 promoter luciferase reporter, 24 h; Potency, µM (highest dose often 9.22 µM), without a hit: at the top dose activation, most hits filed as activators; 2.4% of 320,000 active; AID 485313; further: % of control where 0% means no effect; nearly all actives have a fitted effect of over 60% in size
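Luciferase expression driven by the NPC1 promoter was measured in stably transfected Huh7 cells after a 24 h compound incubation, using a luciferase reagent and a luminescence read.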
ELG1 repair inh: inhibitors of ELG1-dependent DNA repair in HEK293T cells | 2.3% of 330,000 active | Potency, µM (highest dose often 46.1 µM), without a hit: at the top dose activity change, negative = inhibition, most hits filed as inhibitors | HEK293T ELG1-luciferase reporter, luminescence, 16 h; DNA damage induced by 5-fluorouridine | AID 504467; further: on the % scale 0 is the no-effect control and ±100 the full control effect; nearly all actives have a fitted effect of over 55% in size
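Luminescence from the luciferase reporter, measured 30 min after ONE-Glo reagent at room temperature, was the read-out. Beforehand, 2,000 cells per well were exposed for 16 hr at 37 °C to 5-fluorouridine together with compound or vehicle.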
SMN2 splice up: increases expression of the SMN2 splice variant. HEK293 SMN2-luciferase splicing reporter, luminescence, 30-36 h. Potency, µM (doses to about 46.1 µM), for inactives: at the top dose activity change, positive = activation, usual class: activators. 2.8% of 210,000 active. AID 1458; further: % of control where 0% means no effect; nearly all actives have a fitted effect of over 55% in size
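HEK293 cells carry an SMN2 minigene-luciferase reporter in which exon 7 inclusion puts luciferase in frame. Cells were seeded at 2000 cells/well, attached for 10-12 hours, then exposed to compounds for 30-36 hours at 37C before ONE-Glo luminescence.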
* marks the source's active call; other numbers are inactive results; [ ] = another dose, or the depositor's remark. The call rests on the fitted dose curve; in most records, active means well fitted curve in the direction sought with a large enough effect; inconclusive means small, poorly fitted or top-dose-only effect, or another doubt; inactive means no such curve, though single readings can be large; an effect the other way counts as inactive or inconclusive. Potency means the concentration at half of the fitted maximal effect.

What do the screens show for `N#CCCN(C(=O)COC(=O)CCc1nc2ccccc2c(=O)[nH]1)c1ccccc1F`?
FLuc modulator: 2%; ELG1 genotox: 2%; Rab9 prom act: 1%; NPC1 prom act: -4%; ELG1 repair inh: 13%

Results for COC(=O)c1cccc(C(=O)Nc2ccc(C)cc2Br)n1 ?
FLuc modulator: 11µM*; ELG1 genotox: 11%; Rab9 prom act: -18%; NPC1 prom act: 6%; ELG1 repair inh: inconclusive; SMN2 splice up: inconclusive

What do the screens show for `O=C(NCC1CCCO1)c1cc2ccccc2oc1=O` (stereo unspecified)?
FLuc modulator: inconclusive; ELG1 genotox: inconclusive; Rab9 prom act: inconclusive; NPC1 prom act: 13%; ELG1 repair inh: inconclusive

How did CN(C)/C=N/c1sc2c(c1C#N)CCC2 do in these assays?
FLuc modulator: -9%; ELG1 genotox: 5%; Rab9 prom act: 1%; NPC1 prom act: 9%; ELG1 repair inh: 15%; SMN2 splice up: -29%

Results for CCOc1cc(C2NN=C(c3ccc(C)cc3)S2)ccc1O (stereo unspecified) ?
FLuc modulator: 5.4µM*; ELG1 genotox: inconclusive; Rab9 prom act: 3.5µM*; NPC1 prom act: 3.2µM*; ELG1 repair inh: inconclusive; SMN2 splice up: 16µM*

What do the screens show for `COc1ccc(OC)c(/C=N/NC(=O)c2cc(-c3ccc(C)o3)nc3ccccc23)c1`?
FLuc modulator: inconclusive; ELG1 genotox: -5%; Rab9 prom act: 1%; NPC1 prom act: 1%; ELG1 repair inh: inconclusive; SMN2 splice up: -1%

Results for O=C(NNC1=NS(=O)(=O)c2ccccc21)c1cccc([N+](=O)[O-])c1 ?
FLuc modulator: 12µM*; ELG1 genotox: 2%; Rab9 prom act: 3%; NPC1 prom act: 14%; ELG1 repair inh: 10%

How did COC(CNC(=O)C1CCCCC1C(=O)O)OC (stereo unspecified) do in these assays?
FLuc modulator: 0%; ELG1 genotox: -1%; Rab9 prom act: -2%; NPC1 prom act: -2%; ELG1 repair inh: 11%; SMN2 splice up: 4%

Results for NC(=O)c1ccccc1N/C=C/C(=O)c1cccs1 ?
FLuc modulator: 2.7µM*; ELG1 genotox: 2.1µM*; Rab9 prom act: 0.89µM*; NPC1 prom act: 1.8µM*; ELG1 repair inh: inconclusive; SMN2 splice up: 7.1µM*

How did Cc1cccc(C)c1NC(=O)CN(C)CC(=O)N1CC(=O)Nc2ccccc21 do in these assays?
ELG1 genotox: 3%; ELG1 repair inh: -10%

How did Cc1ccc(CSCC(=O)N2CCN(c3ccc(F)cc3)CC2)cc1 do in these assays?
FLuc modulator: -10%; ELG1 genotox: -5%; Rab9 prom act: -1%; NPC1 prom act: 0%; ELG1 repair inh: -4%; SMN2 splice up: 6%

Results for O=C(OCC(=O)C12CC3CC(CC(C3)C1)C2)c1ccc(O)cc1O ?
FLuc modulator: 19µM*; ELG1 genotox: 23µM*; Rab9 prom act: 18%; NPC1 prom act: 6%; ELG1 repair inh: 29%

How did Cc1cc(C(=O)N/N=C/c2c[nH]c3ccccc23)c(C)o1 do in these assays?
FLuc modulator: 19µM*; ELG1 genotox: 11%; Rab9 prom act: 0%; NPC1 prom act: 1%; ELG1 repair inh: inconclusive; SMN2 splice up: -3%

How did CC1CCCN(C(=O)CSc2nnc(-c3cccs3)o2)C1 (stereo unspecified) do in these assays?
FLuc modulator: 21µM*; ELG1 genotox: inconclusive; Rab9 prom act: 3.5µM*; NPC1 prom act: 2.5µM*; ELG1 repair inh: inconclusive

What do the screens show for `CSc1ccccc1OCc1cc(C(=O)N2CCSCC2)no1`?
FLuc modulator: inconclusive; ELG1 genotox: -4%; Rab9 prom act: 1.4µM*; NPC1 prom act: 2.2µM*; ELG1 repair inh: inconclusive

How did CCCC(=O)Nc1ccc2nn(-c3ccc(OC)cc3)nc2c1 do in these assays?
FLuc modulator: 5.4µM*; ELG1 genotox: inconclusive; Rab9 prom act: 2µM*; NPC1 prom act: inconclusive; ELG1 repair inh: inconclusive

What do the screens show for `COc1ccc(CNC(=O)CCCn2nc(C)c3sc4ccccc4c3c2=O)cc1OC`?
FLuc modulator: -20%

How did CCOc1ccc2nc(N3CCCC(C(=O)NCCc4ccc(OCC)c(OCC)c4)C3)sc2c1 (stereo unspecified) do in these assays?
FLuc modulator: inconclusive; SMN2 splice up: 15%

How did CC1CCCN(C(=O)CN2C(=O)C(C)Oc3ccccc32)C1 (stereo unspecified) do in these assays?
FLuc modulator: 1%; ELG1 genotox: -1%; Rab9 prom act: -4%; NPC1 prom act: -2%; ELG1 repair inh: 2%

What do the screens show for `Cc1nc(Nc2ccccc2)sc1-c1ccccc1`?
FLuc modulator: 0.34µM*; ELG1 genotox: inconclusive; Rab9 prom act: 0.4µM*; NPC1 prom act: 1.3µM*; ELG1 repair inh: inconclusive

What do the screens show for `CCC(=O)N1CCc2cc(Br)cc(S(=O)(=O)NCC3CCCO3)c21` (stereo unspecified)?
FLuc modulator: 3%; ELG1 genotox: 2%; Rab9 prom act: -7%; NPC1 prom act: -3%; ELG1 repair inh: inconclusive; SMN2 splice up: 7%

What do the screens show for `CC(C)(C)NC(=O)C(c1ccc(-c2ccccc2)cc1)N(C[C@H]1CC[C@@H]([C@@H]2CC[C@H](CO)O2)O1)C(=O)c1ccc(-c2ccccc2)cc1` (stereo partly specified)?
ELG1 genotox: -6%; ELG1 repair inh: 23µM*

How did Cc1ccc2c(COC(=O)c3n[nH]c4ccccc34)cc(=O)oc2c1 do in these assays?
FLuc modulator: 5.4µM*; ELG1 genotox: 4.6µM*; Rab9 prom act: 12%; NPC1 prom act: inconclusive; ELG1 repair inh: inconclusive

How did c1ccc(Nc2nc3ccccc3[nH]2)nc1 do in these assays?
FLuc modulator: 24µM*; ELG1 genotox: inconclusive; Rab9 prom act: 3.5µM*; NPC1 prom act: inconclusive; ELG1 repair inh: inconclusive; SMN2 splice up: inconclusive

How did COc1ccc(CNC(=O)COC(=O)CCOc2ccccc2)cc1 do in these assays?
FLuc modulator: -4%; ELG1 genotox: 0%; Rab9 prom act: 4%; NPC1 prom act: -1%; ELG1 repair inh: 0%; SMN2 splice up: 3%

How did CCNC(=O)c1ccccc1-c1nc(-c2ccccc2Cl)no1 do in these assays?
FLuc modulator: 19µM*; ELG1 genotox: 3%; Rab9 prom act: 7%; NPC1 prom act: 20%; ELG1 repair inh: -1%; SMN2 splice up: -14%

What do the screens show for `CCOC(=O)CN1C(=O)S/C(=C/c2cc(C)n(-c3ccccn3)c2C)C1=O`?
FLuc modulator: 6µM*; ELG1 genotox: 17%; Rab9 prom act: 4µM*; NPC1 prom act: inconclusive; ELG1 repair inh: inconclusive; SMN2 splice up: -6%
